HPGD block – blocks human HPGD enzyme activity. purified HPGD, NADH fluorescence kinetic, PGE2 substrate. Potency, µM, inactives show at the top dose activity change, negative = inhibition, most hits filed as inhibitors. actives 4.3% (n = 150,000). P15428; active = well fitted inhibition curve with a large enough effect, not every such curve was filed as active; inconclusive = small, poorly fitted or top-dose-only effect, or another doubt; inactive = no such curve, though single readings can be large or run the other way; also: potency is read from the fitted curve at half-maximal effect
Target sequence (P15428 whole entry, looked up): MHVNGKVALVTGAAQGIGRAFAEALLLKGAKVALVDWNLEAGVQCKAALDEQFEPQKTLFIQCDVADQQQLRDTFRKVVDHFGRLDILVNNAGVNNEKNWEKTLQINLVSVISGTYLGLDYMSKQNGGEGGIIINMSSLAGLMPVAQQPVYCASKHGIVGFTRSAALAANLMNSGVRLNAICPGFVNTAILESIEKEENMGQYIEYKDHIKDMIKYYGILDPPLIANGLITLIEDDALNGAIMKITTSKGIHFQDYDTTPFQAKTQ
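20 nM HPGD preincubated 15 min at room temperature with compound in 50 mM Tris-HCl pH 8, 0.01% Tween 20. Started with 1 mM NAD+ and 30 uM prostaglandin E2; NADH fluorescence (360/450 nm) read 5 times over 30-s intervals, last minus first.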
IMPase cell inh – membrane-permeable compound that blocks inositol monophosphatase; P97697; CHO-M1 cells, IP1 accumulation, HTRF TR-FRET ratio; inhibition (IP1 accumulation), % at 46.1 µM; 120,000 tested, under 10 active; active = well fitted curve in the direction sought with a large enough effect in the signal ratio, not every such curve was filed as active; inconclusive = small, poorly fitted or top-dose-only effect, or a change in a side signal; inactive = no such curve, though single readings can be large or run the other way; the % refers to the signal ratio;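 also: cells stimulated with carbachol in lithium chloride buffer; plate controls were DMSO basal wells for no effect and reference inhibitor wells for full effect; higher means more IMPase inhibition seen as more IP1 and lower FRET ratio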
Target sequence (P97697 whole entry, looked up): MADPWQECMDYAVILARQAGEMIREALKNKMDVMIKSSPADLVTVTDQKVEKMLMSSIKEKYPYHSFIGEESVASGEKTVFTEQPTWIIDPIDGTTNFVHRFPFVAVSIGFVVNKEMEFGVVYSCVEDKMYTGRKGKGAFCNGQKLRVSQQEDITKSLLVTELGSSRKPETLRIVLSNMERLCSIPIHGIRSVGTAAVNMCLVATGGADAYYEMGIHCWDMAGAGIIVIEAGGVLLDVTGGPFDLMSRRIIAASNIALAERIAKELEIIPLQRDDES
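CHO-M1 cells (CHO stably expressing M1 receptor), compound up to 46 uM final, stimulated with carbachol (50 uM as added) in buffer with 50mM LiCl, pH 7.4, 30 min at 37C. Cytosolic IP1 read by TR-FRET; AC50 from Hill fits.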
IMPase Li inh – IMPase inhibition in cells with lithium potentiation. CHO-M1 cells, IP1 TR-FRET (IP-One), carbachol + lithium. Potency, µM (doses to about 59.4 µM), for inactives: top-dose activity, negative = IMPase inhibition, hits mostly inhibitors. actives 0.35% (n = 210,000);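 also: IP1 builds up when IMPase is blocked and the TR-FRET signal falls; potency is read from the fitted curve at half-maximal effect; plate controls were basal vehicle for no effect and high inhibitor control for full effect; nearly all actives have a fitted effect of over 50% in size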
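Readout is a homogeneous TR-FRET IP1 immunoassay (Ex 320, Em 665 and 620), where raised cytosolic IP1 lowers signal. Cells were CHO-M1 treated 30 min at 37C with test compounds plus a little lithium; AC50 values came from Hill-equation fitting.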
PNC inhibitor – blocks assembly of the perinucleolar compartment; PC3M PTB-GFP, PNC prevalence imaging, 16 h; stronger effect = lower value; activity change (PNC), negative = inhibition, % at 10 µM; actives 3.1% (n = 140,000);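 active = readout at or below -70, meaning at least 70% loss of cells showing the perinucleolar compartment, a nuclear body marking cancer cells; inconclusive = readout between -30 and a set limit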;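 also: plate controls were DMSO wells for no effect and camptothecin positive control wells for full effect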
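Compounds are pinned in duplicate onto adhered PC3M cells stably expressing GFP-tagged PTB and incubated 16 h at 37 C. Cells are then fixed, nuclei stained with Hoechst, and PNC-positive cells counted.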
15-hLO-2 inh – 15-hLO-2 (ALOX15B) enzyme inhibition; O15296; purified 15hLO-2, xylenol orange hydroperoxide absorbance; Potency, µM (top dose mostly 57.1 µM), for inactives: at the highest dose activity change, negative = inhibition, hits mostly inhibitors; actives 0.56% (n = 110,000); AID 881; also: potency is read from the fitted curve at half-maximal effect; nearly all actives have a fitted effect of over 60% in size
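Purified human 15hLO-2 (50 nM) preincubated 15 min with compound, then 45 uM arachidonic acid for 90 min at RT in 25 mM Hepes pH 7.5, 0.01% Triton X-100. Hydroperoxide detected by Fe-xylenol orange; 573/405 nm absorbance ratio.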
12-hLO inh – blocks human 12-lipoxygenase activity; P18054; purified 12-hLO, xylenol orange hydroperoxide absorbance; Potency, µM (series often up to 57.1 µM), without a hit: at the highest dose activity change, negative = inhibition, usual class: inhibitors; actives 0.12% (n = 150,000); AID 1452; also: potency is read from the fitted curve at half-maximal effect; nearly all actives have a fitted effect of over 55% in size
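Purified human 12hLO (150 nM final) was preincubated with compounds for 15 min at room temperature in 25 mM Hepes pH 7.0, 0.01% Triton X-100, then reacted with 40 uM arachidonic acid for 30 min. Hydroperoxide was detected with ferrous iron/xylenol orange.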
An asterisk follows results filed as active; ! = a repeat was not active; [ ] = another dose, or the depositor's remark. Hits are enriched below; roughly 5.3% of the tested compounds scored in any of these assays. Unless noted, calls follow the shape of the dose curve; as a rule, active = well fitted curve in the direction sought with a large enough effect; inconclusive = small, poorly fitted or top-dose-only effect, or another doubt; inactive = no such curve, though single readings can be large; an effect the other way counts as inactive or inconclusive. Unless noted, % is scaled to controls: 0 for no effect and ±100 for the full control effect.

For O=C(COc1ccccc1)NCCSCc1ccco1 the results were HPGD block 22µM*, IMPase cell inh 0, IMPase Li inh 2%, PNC inhibitor inconclusive, 15-hLO-2 inh -11% and 12-hLO inh 1%.
O=C(NCC1CCCO1)c1cc2ccccc2oc1=O (configuration not stated) was read as IMPase Li inh -5%.
`O=C(NC1CCCC1)C1CCC(CNS(=O)(=O)c2cccs2)CC1` (configuration not stated) gave HPGD block 22µM*, IMPase Li inh -1%, PNC inhibitor 4 and 12-hLO inh -4%.
For CC(C)(C)NC(=O)Cn1c(SCC(=O)NC2CCCCC2)nc2ccccc21 the results were HPGD block -2%, IMPase cell inh -1, IMPase Li inh inconclusive, PNC inhibitor -100*, 15-hLO-2 inh 2% and 12-hLO inh 0%.
`CCc1nn2cc(C(=O)c3cc(C)ccc3O)cnc2c1-c1ccc(F)cc1` gave HPGD block 16µM*, IMPase cell inh -3, IMPase Li inh 6%, PNC inhibitor inconclusive and 12-hLO inh 0%.
Screening O=C(CC(=O)c1ccccc1)c1ccccc1 returned HPGD block inconclusive, IMPase Li inh 4%, 15-hLO-2 inh 2% and 12-hLO inh -3%.
`Cc1cc(OC(C)C(=O)Nc2c(C(=O)c3ccc(F)cc3)oc3ccccc23)ccc1Cl` (configuration not stated) gave IMPase cell inh 0.
Cc1ccc(/C=C/C(=O)Nc2nn[nH]n2)o1 was read as HPGD block -27%, IMPase Li inh 4%, PNC inhibitor 0 and 12-hLO inh -5%.
For CCCCCC/C(C)=C1/SC(=S)NC1=O the results were HPGD block 13µM*, IMPase cell inh 3, IMPase Li inh 2%[38.3 µM], PNC inhibitor 74, 15-hLO-2 inh inconclusive and 12-hLO inh -16%.
`O=C(COC(=O)c1cccs1)NCc1ccc2c(c1)OCO2` gave HPGD block -23%, IMPase cell inh 0, IMPase Li inh -2%[38.3 µM], PNC inhibitor inconclusive, 15-hLO-2 inh 1% and 12-hLO inh -18%.
Cc1csc(NC(=O)CSc2nnc(-c3ccc(S(=O)(=O)N4CCCC4)cc3)o2)n1 was read as HPGD block -8%, IMPase cell inh 0, IMPase Li inh -1%[38.3 µM], PNC inhibitor 3, 15-hLO-2 inh -4% and 12-hLO inh 0%.
Screening O=C(CSc1ncnc2nc[nH]c12)c1ccccc1 returned HPGD block 28µM*!, IMPase cell inh -6, IMPase Li inh -11%, PNC inhibitor -20, 15-hLO-2 inh -7%[11.4 µM] and 12-hLO inh -1%[11.4 µM].
`COc1ccc(NC(=O)c2ccccc2F)cc1Cl` gave HPGD block inconclusive, IMPase cell inh 0, IMPase Li inh 3%[38.3 µM], PNC inhibitor -5, 15-hLO-2 inh -5% and 12-hLO inh -7%.
Screening COc1ccc(N=c2scc(-c3ccc(S(=O)(=O)N4CCOCC4)cc3)n2CCCO)cc1 returned HPGD block -13%, IMPase cell inh 7, IMPase Li inh 9%, PNC inhibitor -100* and 12-hLO inh 0%.
CCOc1cccc(-c2nnc3n2N=C(c2cc(OC)ccc2OC)CS3)c1 was read as HPGD block 25µM*, IMPase cell inh 14, IMPase Li inh 27%, PNC inhibitor -99* and 12-hLO inh -14%.
Screening CCOc1ccc(N/C(=C(/C(Cl)=C(Cl)Cl)[N+](=O)[O-])n2cncn2)cc1 returned HPGD block inconclusive, IMPase cell inh -2, IMPase Li inh -19%[38.3 µM], PNC inhibitor -26, 15-hLO-2 inh -20% and 12-hLO inh -8%.
Screening Cc1ccccc1OCC(=O)Nc1ccc(-c2nc3cc(Cl)cc(Cl)c3o2)cc1 returned IMPase cell inh -22.
Screening Cc1ccc(N=C2C(=S)N(c3ccc(C)cc3)C(=N)N2/N=C/c2ccc(Cl)cc2)cc1 returned HPGD block 35µM*, IMPase cell inh 21, IMPase Li inh 4%, PNC inhibitor -25 and 12-hLO inh -5%.
`CC(C)Cn1c(-c2csc3c2CCCC3)n[nH]c1=S` gave HPGD block 28µM*, IMPase cell inh 7, IMPase Li inh 29%[38.3 µM], PNC inhibitor 8, 15-hLO-2 inh inconclusive and 12-hLO inh inconclusive.
`Nc1cccc(N)c1` gave HPGD block -5%, IMPase Li inh -8%, 15-hLO-2 inh 2% and 12-hLO inh 1%.
Screening CC(C)CC(NC(=O)C1CCCN1C(=O)OC(C)(C)C)C(=O)NCC(N)=O (configuration not stated) returned HPGD block -8%, IMPase cell inh 2, IMPase Li inh 23%[38.3 µM], PNC inhibitor inconclusive, 15-hLO-2 inh -4% and 12-hLO inh 5%.
Screening O=C(NCc1ccccn1)C(=O)Nc1nc(C23CC4CC(CC(C4)C2)C3)cs1 returned IMPase Li inh 24%.
`CC(C)NC(=O)CSCc1c(Cl)cccc1Cl` gave HPGD block 14µM*, IMPase cell inh 0, IMPase Li inh 41%[38.3 µM], PNC inhibitor 29, 15-hLO-2 inh -2% and 12-hLO inh -3%.
Screening Cc1cc(-c2n[nH]c(=S)n2/N=C/C=C/c2ccccc2)n[nH]1 returned HPGD block 16µM*, IMPase Li inh -1%, PNC inhibitor 60 and 12-hLO inh 0%.
`COc1ccc(NC(=O)CC2(CC(=O)O)CCCC2)cn1` gave IMPase Li inh -2%.
`COc1ccc(-c2cc(=O)c3c(O)cc(O[C@H]4OC(COC5OC(C)C(O)C(O)[C@H]5O)C(O)C(O)C4O)cc3o2)cc1O` (some centres not stated) gave HPGD block -19%, IMPase Li inh -3%, 15-hLO-2 inh 10% and 12-hLO inh -5%.
Screening Cc1nc(C)n(CC(O)COc2ccc(C(=O)c3ccccc3)cc2)n1 (configuration not stated) returned HPGD block -16%, IMPase cell inh 5, IMPase Li inh -1%[38.3 µM], PNC inhibitor -95*, 15-hLO-2 inh 4% and 12-hLO inh 4%.
Screening Cc1ccccc1NS(=O)(=O)c1ccc(NC(=O)CSCc2ccc(Br)cc2)cc1 returned HPGD block 1%, IMPase cell inh -3, IMPase Li inh 3%, PNC inhibitor -99*, 15-hLO-2 inh -6% and 12-hLO inh -4%.
Screening CCOC(=O)c1c(NC(=O)c2ccco2)sc2c1CCCC2 returned HPGD block inconclusive, IMPase cell inh 0, IMPase Li inh 8%[38.3 µM], PNC inhibitor -25, 15-hLO-2 inh -7% and 12-hLO inh -8%.

Bioassay records from PubChem.
